# According to PubChem BioAssay (Tox21):
# Several values for one entry are separate records, joined by “and”; a condition that tells them apart may be missing. Equal entries are not always repeated. Results filed as inconclusive are left out. Where a call stands in place of a potency, no number is given. Activity calls are given as the source filed them. Unless noted, calls come from the whole dose curve.
# Experiment: qHTS assay to identify small molecule agonists of the hypoxia (HIF-1) signaling pathway - cell viability counter screen (AID 1224844); note: nearly all actives have a fitted effect of over 50% in size; note: potency is the fitted concentration of half-maximal effect
# Conditions: HRE-bla ME-180 viability, CellTiter-Glo luminescence, 17 h; series mostly up to 76.8 µM
# How it was run: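 ME-180 HRE-bla cells, 2,000/well, 0.5% dialyzed FBS; 5 hr settle, 17 hr compound at 37C/5% CO2; CCF4-AM reporter read first, then CellTiter-Glo luminescence after 30 min RT.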
Structure (SMILES),"activity change, negative = cytotoxicity",Potency
C/C(=C(\CCOP(=O)(O)O)SC(=O)c1ccccc1)N(C=O)Cc1cnc(C)nc1N,-1.24% [at 6.97 µM] (inactive),–
CC1=CC=C(C(C)C)CC1,–,inactive
CCC(C)O (stereo not drawn),–,inactive
C=C1C(=C/C=C2\CCC[C@]3(C)[C@@H]([C@H](C)/C=C/[C@@H](O)C4CC4)CC[C@@H]23)C[C@@H](O)C[C@@H]1O,–,inactive
COC(=O)c1ccc(I)cc1S(=O)(=O)NC(=O)Nc1nc(C)nc(OC)n1,–,inactive
O[C@@H](COc1cccc2ncccc12)CN1CCN(C2c3ccccc3[C@@H]3[C@H](c4ccccc42)C3(F)F)CC1 (stereo partly drawn),–,inactive
CC(=O)NO,–,inactive
CCCC(=O)Nc1ccc(O)c(C(C)=O)c1,–,inactive
O=[N+]([O-])c1cccc(S(=O)(=O)O)c1,–,inactive
Brc1c2ccccc2c(Br)c2ccccc12,-13.7% [at 6.97 µM] (inactive),–
CN(C)c1ccc(/C=C/c2ccc([N+](=O)[O-])cc2)cc1,-6.06% [at 6.97 µM] (inactive),–
CCCn1cnc2c1c(=O)n(CCCCC(C)=O)c(=O)n2C,–,inactive
CCCCCCc1ccc(-c2ccc(C#N)cc2)cc1,–,inactive
C#Cc1cccc(Nc2ncnc3cc(OCCOC)c(OCCOC)cc23)c1,–,inactive
NCCCN1CCOCC1,–,inactive
C#CCN(C)CCCOc1ccc(Cl)cc1Cl,–,inactive
COc1cc(Cl)ccc1Oc1ccc(Cl)cc1Cl,–,inactive
OC(CN1CCC(Cc2ccc(F)cc2)CC1)c1ccc(Cl)cc1 (stereo not drawn),–,inactive
Nc1ncn([C@H]2C[C@H](O)[C@@H](CO)O2)c(=O)n1,–,inactive
CCCCC(CC)COC(=O)CCCCCCCCC(=O)OCC(CC)CCCC (stereo not drawn),–,inactive
S=C([S-])NCCNC(=S)[S-].[Mn+2],–,inactive
Cc1nn(C)c(Oc2ccccc2)c1/C=N/OCc1ccc(C(=O)OC(C)(C)C)cc1,–,inactive
CCCCCCOC(=O)NC(=N)c1ccc(NCc2nc3cc(C(=O)N(CCC(=O)OCC)c4ccccn4)ccc3n2C)cc1,–,23.9 µM (active)
CCc1cc(C2=C(C(=O)O)N(c3ccccc3C(F)(F)F)S(=O)(=O)c3ccccc32)cc2c1OCO2,–,21.6 µM (active)

# Experiment: qHTS assay to identify small molecule agonists of H2AX (AID 1224845; active = well fitted activation curve with a large enough effect in the signal ratio in the repeat runs, not every such curve was filed as active; the % refers to the signal ratio; note: potency is the fitted concentration of half-maximal effect)
# Conditions: CHO-K1 phospho-H2AX Ser139 HTRF, 3 h; series mostly up to 154 µM
# How it was run: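 Wild-type CHO-K1 cells, plated overnight, exposed 3hr at 37C to 15 concentrations (0.76% DMSO final). Lysed, then HTRF anti-pH2AX (S139) cryptate and anti-H2AX-d2 antibodies, 24 hr room temperature; 665/620 nm emission read.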
Structure (SMILES),activation (H2AX phosphorylation),Potency
C/C(=C(\CCOP(=O)(O)O)SC(=O)c1ccccc1)N(C=O)Cc1cnc(C)nc1N,-0.259% [at 14 µM] (inactive),–
CC1=CC=C(C(C)C)CC1,–,inactive
C=C1C(=C/C=C2\CCC[C@]3(C)[C@@H]([C@H](C)/C=C/[C@@H](O)C4CC4)CC[C@@H]23)C[C@@H](O)C[C@@H]1O,–,inactive
Brc1c2ccccc2cc2ccccc12,–,inactive
O[C@@H](COc1cccc2ncccc12)CN1CCN(C2c3ccccc3[C@@H]3[C@H](c4ccccc42)C3(F)F)CC1 (stereo partly drawn),–,inactive
CC(=O)NO,–,inactive
CCCC(=O)Nc1ccc(O)c(C(C)=O)c1,–,inactive
CCCCC(=O)OCC(=O)[C@H]1[C@H](C)C[C@H]2[C@@H]3C[C@H](F)C4=CC(=O)C=C[C@]4(C)[C@@]3(F)[C@@H](O)C[C@@]21C,–,inactive
O=[N+]([O-])c1cccc(S(=O)(=O)O)c1,–,inactive
CC1(c2ccccc2)OC(C(=O)O)=CC1=O (stereo not drawn),–,inactive
Cc1cccc(Nc2ccccc2)c1,–,inactive
CCCn1cnc2c1c(=O)n(CCCCC(C)=O)c(=O)n2C,–,inactive
CN(C)CCN(Cc1ccccc1)c1ccccn1,–,inactive
C[C@H]1C[C@H]2[C@@H]3CCC4=CC(=O)C=C[C@]4(C)[C@@]3(Cl)[C@@H](O)C[C@]2(C)[C@@]1(O)C(=O)CO,–,inactive
NCCCN1CCOCC1,–,inactive
C#CCN(C)CCCOc1ccc(Cl)cc1Cl,–,inactive
CCCCCCCCCCCCN1CCCCCC1=O,–,inactive
C=CC(=O)OCCOCCOCCOCCOC(=O)C=C,–,50.8 µM (active) and 50 µM (active)
CCCCC(CC)COC(=O)CCCCCCCCC(=O)OCC(CC)CCCC (stereo not drawn),–,inactive
Cc1nn(C)c(Oc2ccccc2)c1/C=N/OCc1ccc(C(=O)OC(C)(C)C)cc1,–,inactive
CCc1cc(C2=C(C(=O)O)N(c3ccccc3C(F)(F)F)S(=O)(=O)c3ccccc32)cc2c1OCO2,–,inactive

# Experiment: qHTS assay to identify small molecule agonists of the hypoxia (HIF-1) signaling pathway (AID 1224846; active = well fitted activation curve with a large enough effect in the signal ratio in the repeat runs, not every such curve was filed as active; the % refers to the signal ratio)
# Conditions: HRE-bla ME-180 cells, beta-lactamase ratio, 17 h; series mostly up to 76.8 µM
# How it was run: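 Cell line: CellSensor HRE-bla ME-180; 2,000 cells/well; 0.5% dialyzed FBS; 5 h preincubation; DMSO compound pin transfer; 17 h, 37C, 5% CO2; CCF4-AM added; bla FRET signal scored for activation.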
Structure (SMILES),Potency,activation
CC1=CC=C(C(C)C)CC1,inactive,–
CCC(C)O (stereo not drawn),inactive,–
COC(=O)c1ccc(I)cc1S(=O)(=O)NC(=O)Nc1nc(C)nc(OC)n1,inactive,–
CC(=O)NO,inactive,–
CCCC(=O)Nc1ccc(O)c(C(C)=O)c1,inactive,–
CCCCC(=O)OCC(=O)[C@H]1[C@H](C)C[C@H]2[C@@H]3C[C@H](F)C4=CC(=O)C=C[C@]4(C)[C@@]3(F)[C@@H](O)C[C@@]21C,inactive,–
CCN(CC)c1ccc(C(=C2C=CC(=[N+](CC)CC)C=C2)c2cc(S(=O)(=O)O)ccc2S(=O)(=O)[O-])cc1,inactive,–
O=[N+]([O-])c1cccc(S(=O)(=O)O)c1,inactive,–
CC1(c2ccccc2)OC(C(=O)O)=CC1=O (stereo not drawn),inactive,–
CN(C)c1ccc(/C=C/c2ccc([N+](=O)[O-])cc2)cc1,–,-1.48% [at 7.01 µM] (inactive)
Cc1cccc(Nc2ccccc2)c1,inactive,–
C#Cc1cccc(Nc2ncnc3cc(OCCOC)c(OCCOC)cc23)c1,inactive,–
NCCCN1CCOCC1,inactive,–
COc1cc(C(=O)OCCCN2CCCN(CCCOC(=O)c3cc(OC)c(OC)c(OC)c3)CC2)cc(OC)c1OC,inactive,–
COc1cc(Cl)ccc1Oc1ccc(Cl)cc1Cl,inactive,–
OC(CN1CCC(Cc2ccc(F)cc2)CC1)c1ccc(Cl)cc1 (stereo not drawn),inactive,–
Nc1ncn([C@H]2C[C@H](O)[C@@H](CO)O2)c(=O)n1,inactive,–
CCCCC(CC)COC(=O)CCCCCCCCC(=O)OCC(CC)CCCC (stereo not drawn),inactive,–
CCN(CC)c1ccc2c(-c3ccccc3C(=O)O)c3ccc(=[N+](CC)CC)cc-3oc2c1,inactive,–
S=C([S-])NCCNC(=S)[S-].[Mn+2],inactive,–
Cc1nn(C)c(Oc2ccccc2)c1/C=N/OCc1ccc(C(=O)OC(C)(C)C)cc1,inactive,–
CCCCCCOC(=O)NC(=N)c1ccc(NCc2nc3cc(C(=O)N(CCC(=O)OCC)c4ccccn4)ccc3n2C)cc1,inactive,–
CCc1cc(C2=C(C(=O)O)N(c3ccccc3C(F)(F)F)S(=O)(=O)c3ccccc32)cc2c1OCO2,inactive,–
